From PubChem BioAssay
This is a sample that favours compounds with a hit; in the whole collection about 0.72% have one here.
PKA-R2B activ: activators of PKA-R2B holoenzyme, primary screen, biochemical, fluorescence polarization, Cy5-IP20, human; cAMP-dependent protein kinase catalytic subunit beta (Homo sapiens) + cAMP-dependent …; PKA-R2B holoenzyme dissociation; R2B truncated from residue 108, S112A mutant; 0% DMSO only, 100% 113 µM cGMP; activation, % at 11.4 µM; 340,000 tested, 0.079% active;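 active = activation above a cutoff set at the mean over all compounds plus 3 SD, cut at about 18% in these data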;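 note: higher means more holoenzyme dissociation and a rise in polarization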
Neddyl block: inhibitors of cullin neddylation, primary screen, biochemical, TR-FRET, uHTS, NAE and Ubc12; 360,000 tested, 0.58% active; AID 651699, 2012; NEDD8-conjugating enzyme Ubc12 (Homo sapiens) + NEDD8-activating enzyme E1 regulatory …; calls only at 25 µM; in the data active = inhibition above about 36%
Target sequence (P61081 whole entry, looked up): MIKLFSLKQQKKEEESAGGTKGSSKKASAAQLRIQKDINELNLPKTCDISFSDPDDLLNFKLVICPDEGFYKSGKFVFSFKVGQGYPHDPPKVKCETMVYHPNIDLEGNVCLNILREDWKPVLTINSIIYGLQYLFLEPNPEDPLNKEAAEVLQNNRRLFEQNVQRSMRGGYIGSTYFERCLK
Target sequence (Q13564 whole entry, looked up): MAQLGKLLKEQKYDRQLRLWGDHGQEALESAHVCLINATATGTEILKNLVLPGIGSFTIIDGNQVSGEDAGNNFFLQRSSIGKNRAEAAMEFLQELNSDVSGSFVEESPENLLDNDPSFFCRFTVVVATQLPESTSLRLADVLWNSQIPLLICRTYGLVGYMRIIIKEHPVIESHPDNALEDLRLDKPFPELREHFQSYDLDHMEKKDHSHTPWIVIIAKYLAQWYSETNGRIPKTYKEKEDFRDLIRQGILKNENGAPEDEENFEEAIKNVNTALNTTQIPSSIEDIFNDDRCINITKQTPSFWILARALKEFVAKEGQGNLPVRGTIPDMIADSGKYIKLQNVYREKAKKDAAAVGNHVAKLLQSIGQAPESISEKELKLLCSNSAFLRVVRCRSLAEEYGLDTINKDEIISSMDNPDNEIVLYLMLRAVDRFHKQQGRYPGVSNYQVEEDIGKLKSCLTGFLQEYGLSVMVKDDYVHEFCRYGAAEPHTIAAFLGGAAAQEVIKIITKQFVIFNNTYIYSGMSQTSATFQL
PKA-R1A activ: activators of PKA-R1A holoenzyme, primary screen, biochemical, fluorescence polarization, Cy5-IP20, bovine R1A, mouse PKAc; cAMP-dependent protein kinase type I-alpha regulatory subunit (Bos taurus) + …; PKA-R1A dissociation; scaled: DMSO 0%, 113 µM cGMP 100%; activation, % at 11.4 µM; 340,000 tested, 0.083% active; AID 504707, 2011;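 active = percent activation above the mean of all tested compounds plus 3 SD, cut at about 19% in these data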;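 note: higher means more PKAc released from R1A so a rise in polarization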
PolyA inh: polyadenylation inhibitors in yeast reporter cells, primary screen, luminescence, S. cerevisiae | S. cerevisiae SKY197-pL101 polyadenylation reporter, beta-gal luminescence; efflux-impaired pdr1/pdr3 knockout yeast; score 100 = 6 SD above DMSO | 300,000 tested, 0.02% active | activity score, % at 12 µM | AID 1875, 2009;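 active = lowest replicate activity score at least 50, where 100 means six control SD above control mean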;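 note: yeast exposed to compound for 9 h at 30 °C; higher score means more reporter readthrough which indicates perturbed polyadenylation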
Neddyl conf: blockade of NEDD8 conjugation to cullin – biochemical, TR-FRET, single concentration, confirmation; shares compounds with Neddyl block; TR-FRET cullin neddylation biochemical assay; calls only at 25 µM; 1,800 tested, 13% active; AID 652217, 2013; in the data active = inhibition above about 40%;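 note: neddylation substrate is the cullin 1 ring ligase complex with SKP2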
* hit, by the source's call; i = inactive; ? = inconclusive; . = not tested or not shown; + = active, no number; ! = not active in a repeat.

SMILES	PKA-R2B activ	Neddyl block	PKA-R1A activ	PolyA inh	Neddyl conf
CC(NC(=O)c1ccccc1)c1ccc(Br)cc1 (stereo not given)	-8	i	3	24	.
Cc1nn(-c2ccccc2)c2nc3c(cc12)C(=O)CCC3	7	+	9	-21	i
CCC(=O)N1CCCc2cc(S(=O)(=O)CCC(=O)Nc3ccccc3C)ccc21	-11	i	5	-16	.
O=C(Nc1ccc(F)cc1)C1CCN(S(=O)(=O)c2ccc3[nH]c(=O)oc3c2)CC1	-1	i	3	-3	.
CC(=O)Nc1ccc2c(O)cc(S(=O)(=O)O)cc2c1	0	i	0	.	.
N#Cc1ccccc1COC(=O)c1ccc(Br)o1	-17	i	-7	-8	.
CCOC(=O)C1=C(C)Nc2sc(C(=O)c3ccc(OC)cc3)c(N)c2C1c1ccc(C(=O)OC)cc1 (stereo not given)	7	i	-11	7	.
Cc1nc2ccc(NC(=O)CSc3nnc(C)s3)cc2[nH]1	-5	i	-2	-8	.
COc1ccccc1NC(=O)C1CCN(S(=O)(=O)c2cccc3nonc23)CC1	5	i	2	-19	.
Cc1cc2nc3ccc(N(C)C)cc3nc2cc1N	-5	+	3	-11	.
Cn1nnc(NC(=O)c2cccc([N+](=O)[O-])c2)n1	-7	i	-1	-7	.
CC(NC(=O)c1cc(Br)ccc1Cl)c1ccccc1 (stereo not given)	3	i	-11	2	.
CC(C)OC(=O)C(C#N)c1nc2ccccc2nc1N1CCCC1 (stereo not given)	-16	+	-9	-5	i
CC(=O)Nc1nonc1-c1nc2ccccc2n1CCC#N	-19	+	-14	12	i
Cc1ccc(NS(=O)(=O)c2cc(NC(=O)c3ccc4c(c3)NC(=O)CS4)ccc2Cl)c(C)c1	10	+	-7	?	i
COC(=O)C1C(=O)C2=C(CC1C)NC(C)=C(C(=O)OC(C)C)C2c1ccc(OC)c(O)c1 (stereo not given)	12	i	20*	1	.
O[C@@H]1CN(C2CCN(Cc3ccccc3)CC2)CC[C@H]1N1CCCCCC1	3	i	-6	.	.
O=C(NCCc1ccc(Cl)cc1)C1=CC=CN2CCS(=O)(=O)N=C12	-7	+	2	.	+
COc1ccc(-c2ccc(SCC(=O)NCc3ccco3)nn2)cc1	2	i	-7	-38	.
CCO[C@H]1c2c(ccc3ccc(=O)oc23)OC(C)(C)[C@H]1O	-8	+	-3	.	i
Cc1csc(N2CCN(c3cc4c(cc3Cl)nc(-c3ccncc3)n4CCCN3CCCC3)CC2)n1	-1	+	3	4	i
COC(=O)C1C(=O)C2=C(CC1C)NC(C)=C(C(=O)OC1CCCC1)C2c1ccc(N(C)C)cc1 (stereo not given)	-9	i	-18	.	.
COC(=O)C1CCCCN1C(=O)c1cc(COc2cccc3cnccc23)on1 (stereo not given)	3	+	-2	4	.
COCCN(CC(=O)Nc1ccccc1C(F)(F)F)C(=O)/C=C/c1ccc2ccccc2n1	-3	i	-10	.	.
CC(C(=O)N1CCCC1)N1CCN(S(=O)(=O)c2ccccc2)CC1 (stereo not given)	-3	i	0	.	.
SMILES	PKA-R2B activ	Neddyl block	PKA-R1A activ	PolyA inh	Neddyl conf
c1cc2c3c(cccc3c1)-c1cnccc1-2	-2	+	-4	.	+
CCCOc1ccc(-c2c(C(=O)N/N=C(\C)c3ccco3)nnn2-c2nonc2N)cc1	6	+	6	-1	i
CCOCCCn1c(C)nc2c(c1=O)c1nc3ccccc3nc1n2-c1ccc(C)cc1	-12	+	-7	8	i
CC(C)n1nnnc1C1c2ccccc2C(=O)N1CCCn1ccnc1 (stereo not given)	.	i	.	.	.
COc1ccc(C2(O)CC3CCC(C2)N3c2nc(C)cc(C)c2C#N)cc1 (stereo not given)	-9	+	2	-3	i
NC(=O)c1ccccc1OCC(=O)Nc1ccc(Cl)c(Cl)c1	-10	i	-5	-8	.
O=C1CCCCC1Sc1nnc(-c2ccc3c(c2)OCO3)o1 (stereo not given)	7	i	-6	7	.
Cc1ccccc1-c1cc2nc(NCc3ccccc3)n(C)c(=O)c2s1	.	i	.	.	.
Cc1cccc(C)c1NC(=O)C(C1CC1)n1c(=O)c(-c2ccccc2)nc2ccccc21 (stereo not given)	.	+	.	.	+
CCC(=O)Nc1ccc(C(=O)CSc2nnc(-c3ccc(NS(=O)(=O)CC)cc3)o2)cc1OC	-9	+	-12	-6	i
COC(=O)c1ccc(CN2CCC(n3nccc3NC(=O)C3CCCC3)CC2)cc1	11	i	10	-24	.
O=c1c2c3nc4ccccc4nc3n(CC3CCCO3)c2ncn1CCc1ccccc1 (stereo not given)	-1	+	1	-17	.
O=C(O)c1ccc2cccc(O)c2n1	.	i	.	12	.
CC(=O)c1ccc(N2CCN(C(=O)[C@H](C)NC(=O)c3ccccc3Cl)CC2)cc1	-7	i	8	-1	.
OC1CCCN(Cc2c3ccccc3cc3ccccc23)C1 (stereo not given)	-10	+	-9	21	+
COc1ccc(-c2cc(-c3ccco3)[nH]c(=O)c2C#N)cc1	1	+	1	-12	i
Cc1ccc2c(c1)-c1cc(C)nn1C(c1ccc3c(c1)OCO3)N2 (stereo not given)	-10	.	-6	-11	.
CC(=O)Nc1ccc(NC(=O)CNC(=O)COc2ccccc2)cc1	-4	i	7	-9	.
CC(C)(C)NC(=O)NC(=O)CN1C(=O)NC(c2ccccc2)(c2ccccc2)C1=O	14	i	11	-1	.
CCCNC(=O)c1oc2ccc3c(c2c1C)C(=O)CC(C)(C)O3	5	.	3	1	.
C[C@H](CO)N1C[C@H](C)[C@@H](CN(C)S(=O)(=O)c2ccc3ccccc3c2)OCc2cnnn2CCCC1=O	-15	i	-8	.	.
CCCN(CCC)CCCNC(=O)c1cc2c(-c3ccc(OC)c(OC)c3)nn(C)c2s1	7	+	-1	2	i
COc1ccccc1C1C(C(N)=O)=C(C)Nc2nc(-c3ccccc3Cl)nn21 (stereo not given)	-4	i	-13	-12	.
Cc1cccn2c(=O)c(C=NCc3ccccc3)c(NCCO)nc12	-2	+	-11	-11	+
Cc1ccc(C)c(S(=O)(=O)C(C#N)c2nc3ccccc3nc2N2CC(C)OC(C)C2)c1 (stereo not given)	-9	+	1	5	i
